Bioassay records from PubChem BioAssay.
An excerpt weighted towards active compounds, which were near 3.9% of everything screened.
SARS 3CLpro inh – SARS-CoV 3CLpro protease inhibition. P0C6X7. 290,000 tested, 0.14% active. inhibition, % at 6 µM. AID 1706. recombinant SARS-CoV 3CLpro, quenched FRET peptide cleavage; in the data active means inhibition above about 12%
Bead autofluor – flagged as autofluorescent in microsphere protease counterscreen; 360,000 tested, 3.1% active; fluorescence intensity (concentration not given with the values); compound autofluorescence counterscreen, microsphere flow cytometry; stronger effect = higher value; in the data active means fluorescence intensity above about 16000; inconclusive means no clear call, values can overlap the other calls
Anthrax LF inh2 – anthrax lethal factor protease inhibition | 360,000 tested, 0.12% active | multiplex microsphere protease cleavage assay, LF | inhibition, % at 10 µM | AID 588501 | P15917; further: plate controls were buffer without enzyme for full effect and enzyme alone for no effect
Target sequence (P15917 whole entry, looked up): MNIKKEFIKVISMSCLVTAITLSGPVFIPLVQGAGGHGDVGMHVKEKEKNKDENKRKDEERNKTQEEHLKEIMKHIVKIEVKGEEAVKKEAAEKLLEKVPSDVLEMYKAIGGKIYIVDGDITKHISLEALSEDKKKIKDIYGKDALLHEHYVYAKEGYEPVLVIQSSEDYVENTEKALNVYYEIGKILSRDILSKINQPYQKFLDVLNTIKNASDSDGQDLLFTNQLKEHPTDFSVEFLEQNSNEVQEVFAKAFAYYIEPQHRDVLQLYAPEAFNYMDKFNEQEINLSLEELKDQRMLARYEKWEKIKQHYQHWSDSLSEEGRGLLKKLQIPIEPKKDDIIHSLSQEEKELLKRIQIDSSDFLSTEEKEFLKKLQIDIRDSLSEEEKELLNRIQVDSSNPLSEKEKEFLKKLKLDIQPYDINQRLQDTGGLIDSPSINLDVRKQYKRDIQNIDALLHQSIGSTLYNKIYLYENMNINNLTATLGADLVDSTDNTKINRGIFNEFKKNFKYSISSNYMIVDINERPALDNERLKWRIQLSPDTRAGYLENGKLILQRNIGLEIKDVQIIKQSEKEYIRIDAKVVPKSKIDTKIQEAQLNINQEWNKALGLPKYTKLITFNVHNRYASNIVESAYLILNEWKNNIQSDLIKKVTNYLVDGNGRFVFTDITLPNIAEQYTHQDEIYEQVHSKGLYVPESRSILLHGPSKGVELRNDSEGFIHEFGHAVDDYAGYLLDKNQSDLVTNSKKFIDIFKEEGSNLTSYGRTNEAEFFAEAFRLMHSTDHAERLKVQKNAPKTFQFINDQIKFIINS
DUSP3 inh – DUSP3 (human) phosphatase inhibition. 290,000 tested, 0.52% active. P51452. recombinant VHR phosphatase, pNPP absorbance. AID 1654. inhibition, % at 13.3 µM; in the data active means inhibition above about 50%
BoNT F protease – BoNT F light chain protease inhibition. Multiplex microsphere protease cleavage assay, flow cytometry. inhibition, % at 10 µM. 360,000 tested, 0.22% active; in the data active means inhibition above about 35%, passing the limit was not always enough; inconclusive means no clear call, values can overlap the other calls; further: plate controls were buffer without enzyme for full effect and enzyme alone for no effect
BoNT A protease – inhibitors of Botulinum neurotoxin A light chain protease | multiplex microsphere protease substrate cleavage, flow cytometry | inhibition, % at 10 µM | 360,000 tested, 0.17% active | AID 588499; further: plate controls were buffer without enzyme for full effect and enzyme alone for no effect
* marks the source's active call; other numbers are inactive results; ? = inconclusive; . = not tested or not shown; ! = a repeat was not active. Unless noted, no stated cut-off is given here; in the data, active means inhibition above about 30%; inconclusive means no clear call, values can overlap the other calls; inactive means below that.

SMILES | SARS 3CLpro inh | Bead autofluor | Anthrax LF inh2 | DUSP3 inh | BoNT F protease | BoNT A protease
O=C(NCc1ccc(Cl)cc1)c1ccc(-c2ccc(F)c(F)c2)c2ccoc12 | . | 3335 | 1.1 | . | 6.4 | 0.2
Cc1ccc(C(=O)N/C(=C\c2cccs2)C(=O)NCCc2c[nH]c3ccccc23)cc1C | 3.8 | 16774* | -3.2 | 17.8 | -6.2 | -1.6
C=C(C)C1CC=C(C)/C(=N/NC(=O)CCC(=O)Nc2ccccc2Cl)C1 (stereo not drawn) | -1.5 | 5049 | -4.6 | 55.2* | 0.4 | -4.7
CC1([N+](=O)[O-])COP(=O)(Nc2cccc(Br)c2)OC1 (stereo not drawn) | . | 16672* | 1.2 | . | 24.7 | 1.8
Cc1ccn(CC(=O)N2CCCC(N3CCN(c4cccc(C(F)(F)F)c4)CC3)C2)n1 (stereo not drawn) | . | 3416 | -1.3 | . | -1.9 | -0.3
CCOc1ccc(N2CSC(=S)N(c3ccc(OCC)cc3)C2)cc1 | -0.6 | 3691 | 31.9* | 12.5 | ? | -0.4
Cc1ccc(-n2nc(C)cc2NC(=O)COc2cc(C)cc3oc(=O)c4c(c23)CCC4)cc1 | 0.6 | 22051* | -0.7 | 24.2 | 2.7 | 0.7
COCCNc1nc2c(c(=O)[nH]c(=O)n2C)n1CCCc1ccccc1 | 0.7 | 3456 | -1.2 | 1.7 | 15.7 | -1.5
CCc1ccc(CCC(=O)Nc2nc(CC(C)=O)ns2)o1 | 0.6 | 16142* | -2.5 | -27.8 | 0.9 | 1.2
CC(C)c1ccc(-c2noc(C3CCCN(C(=O)c4ccc(F)cc4F)C3)n2)cc1 (stereo not drawn) | -0.8 | 22538* | -9.4 | 10.9 | -5.2 | -0.5
CC(=O)Nc1cccc(OCC(O)Cn2cnc3ccccc32)c1 (stereo not drawn) | -2.6 | 22621* | -1.2 | -13.2 | -3.7 | ?
COc1ccc(C(O)P(=O)(OC(C)C)OC(C)C)c(OC)c1 (stereo not drawn) | 6.8 | 4751 | 7.8 | 6.1 | ? | -6.4
N#Cc1cc(C#N)c(N2CCN(c3cccc(Cl)n3)CC2)nc1N | -5.6 | 19498* | -10.8 | 4.1 | -117.1 | -13.9
COc1ccc(N2CCN(c3cncc(C)n3)CC2)cc1 | . | 3527 | 1.9 | . | 0.4 | -0.4
CCN(CC)C(=O)c1ccc(NS(=O)(=O)c2ccccc2)cc1 | 1.3 | 3742 | 1.9 | 25.4 | 5.6 | 0.9
CCOc1ccccc1NCc1cc(=O)oc2cc(C)ccc12 | 4.2 | 5741 | -2.2 | 27.7 | -3.1 | 1.3
CCCn1c(SCC(=O)N2CCCC2)nc2c1c(=O)n(C)c(=O)n2C | -1.5 | 22149* | -3.0 | 4.2 | -0.9 | ?
Cc1ccc(S(=O)(=O)Nc2ccc3nc(N)sc3c2)cc1 | 6.3 | 19122* | -2.7 | 28.7 | 4.9 | ?
CC(=O)c1ccc(OCCCC(=O)NC2=NCCS2)cc1 | -2.1 | 23568* | -2.9 | 6.2 | -7.4 | ?
COc1cccc(NC(=O)N2CCN(C(=O)C(Cc3ccc(OC)c(OC)c3)NC(C)=O)CC2)c1 (stereo not drawn) | 1.7 | 18405* | -7.3 | 11.8 | 13.1 | ?
Cn1cccc1C(=O)OCc1ccc(C(C)(C)C)cc1 | -1.9 | 3868 | 2.1 | -30.3 | -23.7 | -6.4
O=C(COC(=O)[C@@H]1CC(O)CN1S(=O)(=O)c1ccc2c(c1)OCCO2)NCc1ccc(F)cc1 (stereo partly drawn) | -3.1 | 4122 | 0.0 | -15.2 | -5.8 | -0.4
Cc1cccc(OCCC(=O)Nc2ccc(C)c(S(=O)(=O)N3CCOCC3)c2)c1 | . | 2957 | -6.5 | . | -6.8 | -0.3
NC(=O)N/N=C/c1coc2ccc3ccccc3c2c1=O | 0.4 | 5689 | -1.7 | 10.1 | 0.9 | -0.3
CC(C)CC(=O)OCc1cn(-c2ccccc2)nn1 | 2.0 | 21300* | 0.3 | 0.2 | -6.9 | -5.1
SMILES | SARS 3CLpro inh | Bead autofluor | Anthrax LF inh2 | DUSP3 inh | BoNT F protease | BoNT A protease
CCc1ccc(CNc2ccc3c(c2)ncn3C)cc1 | 3.9 | 21662* | -2.6 | 30.1 | 0.9 | 3.8
CC(C)OC(=O)c1ccc(Cn2nnc3ccccc3c2=O)cc1 | 5.9 | 20849* | 0.3 | -9.8 | 7.4 | 3.9
CCCCC(C(=O)NCCC(C)C)N(CCCN1CCOCC1)C(=O)c1snc(C(N)=O)c1N (stereo not drawn) | -3.3 | 20769* | 1.2 | 13.9 | -0.2 | 0.1
COC(=O)C1=C(O)CSC1=Nc1cccc(C(F)(F)F)c1 | 3.1 | 17678* | 0.2 | -3.9 | -2.3 | -2.5
CC1(C)CC(=O)C2=C(C1)N=C1SCCC(=O)N1C2c1cccc([N+](=O)[O-])c1 (stereo not drawn) | 3.8 | 4445 | -1.6 | 12.9 | -3.1 | 0.3
CN(Cc1ccccc1)S(=O)(=O)c1cccc2cccnc12 | -1.8 | 24517* | -2.5 | 7.6 | -3.1 | -2.9
CC(C)Cn1c(N)c(C(=O)COC(=O)C2CC(=O)N(Cc3ccccc3Cl)C2)c(=O)n(C)c1=O (stereo not drawn) | -1.0 | 4159 | -1.1 | 12.3 | 1.2 | 0.5
O=C(NCC1CCCO1)C1CCCN(S(=O)(=O)c2cc(Cl)ccc2Cl)C1 (stereo not drawn) | -0.9 | 6632 | -2.6 | -6.9 | 2.7 | -1.5
Cc1ccc2c(c1)N(CC(=O)NCCCN1CCCCC1C)C(=O)c1cccnc1O2 (stereo not drawn) | -3.0 | 5639 | 4.2 | 81.4 | 1.2 | -2.0
Cc1cc(N2C(=O)C(O)=C(C(=O)c3cccs3)C2c2ccccc2)no1 (stereo not drawn) | 3.2 | 17508* | -2.1 | 27.0 | -6.8 | -3.4
C=CCn1c(NCc2cc(C)ccc2O)nc2ccccc21 | -2.5 | 6010 | -2.1 | 50.3* | -7.2 | -0.2
CC1(C)OC(=O)C2=C(C[C@@H](C3CCCCC3)O[C@H]2c2ccccc2)O1 | . | 6204 | -6.2 | . | -7.2 | -1.0
COC(=O)c1c(NC(=O)Cc2cccs2)sc(C)c1C | -2.1 | 21860* | -4.7 | 8.5 | -10.7 | -6.4
COc1ccccc1NC(=O)c1ccc2[nH]c(C)c(C)c2c1 | -0.2 | 3825 | 8.8 | 13.8 | -20.8 | -1.5
O=C(COc1ccccc1)N=C1SC2CS(=O)(=O)CC2N1Cc1ccccc1 (stereo not drawn) | 2.0 | 5585 | -1.8 | 59.8* | -1.0 | 1.1
Cc1cc(C)nc(SCC(=O)Nc2ccc(S(=O)(=O)NCCO)cc2)n1 | -0.3 | 23188* | -0.5 | 24.3 | -1.3 | 1.4
Cc1nn(-c2ccccc2)c2sc(C(=O)NNC(=O)COc3cccc4ccccc34)cc12 | 9.9 | 6157 | 11.7 | 27.6 | -3.1 | -0.1
CCCCOC(=O)Nc1ccc(N2CCCCC2)cc1 | 1.2 | 15945 | -21.1 | 3.1 | -43.5 | -6.5
CC(C)(C)n1nnnc1C(c1ccccc1)N1CCCN(Cc2ccc(F)cc2)CC1 (stereo not drawn) | . | 4685 | -4.8 | . | -5.0 | -0.9
CCn1c(SCc2cc(=O)[nH]c3ccccc23)nc2c1c(=O)n(C)c(=O)n2C | 5.0 | 24332* | -2.1 | . | -8.7 | -4.2
NS(=O)(=O)c1ccc(CNC(=O)NC23CC4CC(CC(C4)C2)C3)cc1 | 1.5 | 17603* | -15.7 | -19.7 | 10.9 | ?
O=C(Nc1cccn2ncnc12)C(Cl)Cl | 2.4 | 4004 | -0.9 | 7.6 | ? | -0.9
O=c1c2ccccc2nc2c3ccccc3c(NCCN3CCOCC3)nn12 | -1.8 | . | . | 15.6 | . | .
